According to PubChem BioAssay (NCATS):
Records with an inconclusive call do not appear. A call without a number means that no potency is given here. Activity calls are given as the source filed them. Unless noted, calls come from the whole dose curve.

Assays:
[1] = target: Peroxisome proliferator-activated receptor gamma (Homo sapiens) (UniProt P37231); test: qHTS assay for small molecule agonists of peroxisome proliferator-activated receptor gamma signaling (AID 588536; active = well fitted curve in the direction sought with a large enough effect in the signal ratio, with a control signal flat, not every such curve was filed as active; the % refers to the signal ratio)
Procedure, shortened: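 Ratiometric blue/green fluorescence (405 nm excitation; 460 and 530 nm emission) from CCF4-loaded HEK293 reporter cells serves as signal. Exposure to test compounds lasts 16 h at 37 C in medium containing 1% charcoal/dextran-treated serum.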

[2] = target: Vitamin D3 receptor (Homo sapiens) (UniProt P11473); test: qHTS assay for small molecule antagonists of vitamin D receptor signaling (AID 588541);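 note: receptor activated by calcitriol during compound treatment; series mostly up to about 77 µM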
Source text: NIH Chemical Genomics Center [NCGC]
U.S. Environmental Protection Agency [EPA]
National Institutes of Environmental Health Sciences [NIEHS]
National Toxicology Program [NTP]
The Vitamin D receptor (VDR) is a member of nuclear hormone receptor superfamily and it plays a critical role in calcium homeostasis and bone metabolism. It plays a role in inducing cell differentiation, inhibiting cell growth and in thrombogenicity. So, VDR that mediates these effects represents a pharmacological target in prevention and treatment of hyperproliferative malignancies, such as cancer and psoriasis, cardiovascular, immunological, inflammatory and renal diseases etc.
NCGC Assay Protocol Summary
Using a beta-lactamase reporter-gene under control of Vitamin D receptor (VDR) response element, a cell-based assay [GeneBLAzer (VDR -UAS-bla assay developed by Invitrogen] was used to measure VDR ligands signaling. GeneBLAzer VDR -UAS-bla HEK293T cells were used with assay medium containing 2% charcoal-stripped FBS. The assay was performed in clear bottom black Greiner 1536-well plates. Library compounds were measured for their ability to inhibit the reporter gene activity. Compounds were screened in a titration series in 1536-well format. The fluorescence intensity (405 nm excitation, 460/530 nm emission) was measured using an EnVision plate reader. Data was normalized relative to 1-alpha,25-Dihydroxy vitaminD3 control (50 nM, 100%) and DMSO only wells (basal, 0%). Concentration-response titration points for each compound were fitted to the Hill equation yielding concentrations of half-maximal inhibition (IC50) and maximal response (efficacy) values.
qHTS protocol for VDR beta-lactamase assay in antagonist mode
[Step] [Parameter] [Value] [Description]
1. Reagent; 5 uL; 2000 cells/well
2. Incubation; 37 C for 5 hrs
4. Controls (DMSO); 23 nL,
5. Agonist (Stimulator); 1uL; 1-alpha,25-Dihydroxy vitaminD3 at 50 nM and 3 nM final concentrations
6. Incubation; 37 C for 16 hrs
7. Detection reagent; 1 uL of CCF4-dye
8. Incubation; RT for 2 hrs
9. Detection; Fluorescence; Envision plate reader

[3] = target: Vitamin D3 receptor (Homo sapiens) (UniProt P11473); test: qHTS assay for small molecule agonists of vitamin D receptor signaling (AID 588543)
Procedure, shortened: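 β-lactamase reporter, VDR-UAS-bla HEK293T, agonist mode. Cells plated 5 h at 37 °C, compound titration 16 h at 37 °C, CCF4 dye 2 h RT, ratio 460/530 nm. Hill fit → EC50, efficacy vs 50 nM 1α,25-(OH)2D3.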

[4] = target: Androgen receptor (Homo sapiens) (UniProt P10275); test: qHTS assay for small molecule antagonists of androgen receptor signaling (AID 588516; active = well fitted curve in the direction sought with a large enough effect in the signal ratio, with a control signal flat, not every such curve was filed as active; the % refers to the signal ratio; note: potency is the fitted concentration of half-maximal effect); settings: AR-UAS-bla HEK293, beta-lactamase ratio, antagonist mode, 16 h
Procedure, shortened: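 HEK293 AR-UAS-bla cells, 10% dialyzed FBS medium; cpd titration + R1881 10 nM final, 16 h 37 C; CCF4 2 h RT; FRET ratio; IC50/efficacy via Hill fit.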

[5] = target: Bile acid receptor (Homo sapiens) (UniProt Q96RI1); test: qHTS assay for small molecule antagonists of farnesoid X receptor signaling (AID 588526); note: potency is the fitted concentration of half-maximal effect
Procedure, shortened: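 Concentration-response titrations were fitted to the Hill equation for half-maximal inhibition and maximal response, with data normalised to 50 uM chenodeoxycholic acid and DMSO control wells. Cells: FXR-UAS-bla HEK293T, dialyzed FBS.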

[6] = target: Glucocorticoid receptor (Homo sapiens) (UniProt P04150); test: qHTS assay for small molecule agonists of glucocorticoid receptor signaling (AID 588532; active = well fitted curve in the direction sought with a large enough effect in the signal ratio, with a control signal flat; the % refers to the signal ratio); settings: HeLa MMTV-bla, beta-lactamase ratio, agonist, 18 h; stronger effect = higher value; percent of dexamethasone control, DMSO zero
Procedure, shortened: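 Titration series, up to 92 uM, applied to GRE-bla HeLa cells for 18 h at 37 C. Detection by CCF4 FRET substrate after 2 h at RT.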

[7] = target: Glucocorticoid receptor (Homo sapiens) (UniProt P04150); test: qHTS assay for small molecule antagonists of glucocorticoid receptor signaling (AID 588533; active = well fitted inhibition curve with a large enough effect in the signal ratio, with a control signal flat, not every such curve was filed as active; the % refers to the signal ratio;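 note: cells stimulated with 2 nM dexamethasone as agonist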; note: potency is the fitted concentration of half-maximal effect)
Procedure, shortened: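 Antagonist-mode qHTS: compound titrations added to GRE-bla HeLa cells, then dexamethasone 2 nM final; 18 h, 37 C. CCF4 FRET fluorescence normalized to dexamethasone and DMSO; IC50 from Hill fit.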

[8] = qHTS assay for small molecule antagonists of peroxisome proliferator-activated receptor delta signaling (AID 588535; active = well fitted inhibition curve with a large enough effect in the signal ratio, with a control signal flat, not every such curve was filed as active; the % refers to the signal ratio;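 for max response: cells co-treated with a PPAR-delta agonist as stimulator during compound exposure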); settings: HEK293T PPARd-UAS-bla, beta-lactamase FRET ratio, 18 h; 460 nm channel
Procedure, shortened: (§1)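 Reporter: UAS-bla under PPAR-delta response element, HEK293T host. Medium: 2% charcoal/dextran FBS. Dosing: titration, 18 hrs, 37 C. Detection: CCF4, 2 hrs RT, 405 ex/460 and 530 em.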

[9] = target: Peroxisome proliferator-activated receptor delta (Homo sapiens) (UniProt Q03181); test: as above
Procedure, shortened: as §1

[10] = target: Peroxisome proliferator-activated receptor gamma (Homo sapiens) (UniProt P37231); test: qHTS assay for small molecule antagonists of peroxisome proliferator-activated receptor gamma signaling (AID 588537; active = well fitted inhibition curve with a large enough effect in the signal ratio, with a control signal flat, not every such curve was filed as active; the % refers to the signal ratio;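 note: reporter cells co-stimulated with 50 nM rosiglitazone agonist during compound treatment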)
Procedure, shortened: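 We seeded GeneBLAzer HEK293 reporter cells at 3000 per well, allowed 6-6.5 h attachment at 37 C, then co-treated with test compound titrations and 50 nM rosiglitazone overnight (16 h). Inhibition was quantified from 460/530 nm emission ratios.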

Glucocorticoid receptor (Homo sapiens), sequence (P04150 whole entry, looked up): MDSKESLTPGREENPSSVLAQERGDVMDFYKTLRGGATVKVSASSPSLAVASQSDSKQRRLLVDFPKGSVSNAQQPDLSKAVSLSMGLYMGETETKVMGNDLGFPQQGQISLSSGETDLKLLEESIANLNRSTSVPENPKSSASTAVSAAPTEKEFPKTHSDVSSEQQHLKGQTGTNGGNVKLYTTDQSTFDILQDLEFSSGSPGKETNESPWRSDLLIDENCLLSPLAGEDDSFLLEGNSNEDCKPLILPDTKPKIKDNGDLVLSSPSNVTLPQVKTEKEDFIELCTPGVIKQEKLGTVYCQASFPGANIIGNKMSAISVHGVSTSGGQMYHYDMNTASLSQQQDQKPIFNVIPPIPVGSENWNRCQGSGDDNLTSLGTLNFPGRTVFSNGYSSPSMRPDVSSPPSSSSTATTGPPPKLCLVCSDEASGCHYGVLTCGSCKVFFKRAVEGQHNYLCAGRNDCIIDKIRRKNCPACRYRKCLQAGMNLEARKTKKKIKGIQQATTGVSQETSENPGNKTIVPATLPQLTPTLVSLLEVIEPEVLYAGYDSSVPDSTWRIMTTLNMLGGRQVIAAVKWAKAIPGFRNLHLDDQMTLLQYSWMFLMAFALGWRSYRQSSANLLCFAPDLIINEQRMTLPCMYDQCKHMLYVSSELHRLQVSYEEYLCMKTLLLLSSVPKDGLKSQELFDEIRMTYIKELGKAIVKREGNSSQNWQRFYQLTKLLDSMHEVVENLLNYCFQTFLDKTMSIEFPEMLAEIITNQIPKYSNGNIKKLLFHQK
Peroxisome proliferator-activated receptor gamma (Homo sapiens), sequence (P37231 whole entry, looked up): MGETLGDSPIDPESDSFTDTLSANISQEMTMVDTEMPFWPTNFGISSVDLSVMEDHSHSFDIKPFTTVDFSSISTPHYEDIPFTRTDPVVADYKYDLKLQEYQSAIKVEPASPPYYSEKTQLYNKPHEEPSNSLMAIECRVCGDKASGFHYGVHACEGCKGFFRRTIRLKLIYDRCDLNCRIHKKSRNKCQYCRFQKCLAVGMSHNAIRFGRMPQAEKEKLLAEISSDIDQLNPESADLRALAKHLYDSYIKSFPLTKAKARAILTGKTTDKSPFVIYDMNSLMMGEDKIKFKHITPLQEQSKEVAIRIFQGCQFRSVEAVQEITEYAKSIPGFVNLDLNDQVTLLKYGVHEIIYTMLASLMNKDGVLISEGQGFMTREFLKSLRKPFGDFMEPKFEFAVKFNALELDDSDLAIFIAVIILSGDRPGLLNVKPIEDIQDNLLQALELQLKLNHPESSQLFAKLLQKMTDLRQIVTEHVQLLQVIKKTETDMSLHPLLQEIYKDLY
Vitamin D3 receptor (Homo sapiens), sequence (P11473 whole entry, looked up): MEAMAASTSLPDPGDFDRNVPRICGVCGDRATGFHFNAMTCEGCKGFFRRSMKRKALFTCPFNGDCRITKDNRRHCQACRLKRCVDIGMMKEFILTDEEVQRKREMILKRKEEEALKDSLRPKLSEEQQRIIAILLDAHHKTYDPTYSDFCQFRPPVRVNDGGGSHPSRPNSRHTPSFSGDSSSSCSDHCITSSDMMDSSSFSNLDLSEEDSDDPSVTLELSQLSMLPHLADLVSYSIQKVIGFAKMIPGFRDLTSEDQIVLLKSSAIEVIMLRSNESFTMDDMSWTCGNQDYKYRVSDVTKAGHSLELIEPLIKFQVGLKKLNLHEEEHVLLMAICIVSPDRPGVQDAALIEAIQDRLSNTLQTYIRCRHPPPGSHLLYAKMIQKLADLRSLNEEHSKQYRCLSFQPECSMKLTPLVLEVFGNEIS
Bile acid receptor (Homo sapiens), sequence (Q96RI1 whole entry, looked up): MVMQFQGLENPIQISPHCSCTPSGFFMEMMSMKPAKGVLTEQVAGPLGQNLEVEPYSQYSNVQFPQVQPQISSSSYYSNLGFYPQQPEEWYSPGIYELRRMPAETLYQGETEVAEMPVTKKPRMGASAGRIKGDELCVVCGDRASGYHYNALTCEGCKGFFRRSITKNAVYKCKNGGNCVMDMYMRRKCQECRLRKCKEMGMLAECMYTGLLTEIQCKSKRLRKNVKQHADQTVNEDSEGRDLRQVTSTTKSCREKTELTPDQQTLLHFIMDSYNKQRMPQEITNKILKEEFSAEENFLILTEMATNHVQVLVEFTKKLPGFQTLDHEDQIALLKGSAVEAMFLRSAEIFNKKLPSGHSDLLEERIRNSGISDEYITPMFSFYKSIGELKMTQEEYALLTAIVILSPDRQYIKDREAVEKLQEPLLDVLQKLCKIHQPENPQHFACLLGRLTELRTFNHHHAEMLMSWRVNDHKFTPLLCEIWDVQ
Peroxisome proliferator-activated receptor delta (Homo sapiens), sequence (Q03181 whole entry, looked up): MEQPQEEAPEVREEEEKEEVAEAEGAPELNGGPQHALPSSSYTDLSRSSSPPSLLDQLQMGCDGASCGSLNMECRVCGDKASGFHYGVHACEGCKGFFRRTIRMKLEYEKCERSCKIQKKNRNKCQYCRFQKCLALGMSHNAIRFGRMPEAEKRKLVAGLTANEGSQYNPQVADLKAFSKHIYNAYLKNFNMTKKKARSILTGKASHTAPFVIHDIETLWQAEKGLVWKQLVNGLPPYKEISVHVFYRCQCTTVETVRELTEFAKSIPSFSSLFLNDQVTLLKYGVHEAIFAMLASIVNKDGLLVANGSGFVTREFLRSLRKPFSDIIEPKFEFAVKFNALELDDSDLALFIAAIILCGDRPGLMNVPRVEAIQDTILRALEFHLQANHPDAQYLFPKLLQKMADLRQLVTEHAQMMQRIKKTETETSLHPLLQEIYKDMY
Androgen receptor (Homo sapiens), sequence (P10275 whole entry, looked up): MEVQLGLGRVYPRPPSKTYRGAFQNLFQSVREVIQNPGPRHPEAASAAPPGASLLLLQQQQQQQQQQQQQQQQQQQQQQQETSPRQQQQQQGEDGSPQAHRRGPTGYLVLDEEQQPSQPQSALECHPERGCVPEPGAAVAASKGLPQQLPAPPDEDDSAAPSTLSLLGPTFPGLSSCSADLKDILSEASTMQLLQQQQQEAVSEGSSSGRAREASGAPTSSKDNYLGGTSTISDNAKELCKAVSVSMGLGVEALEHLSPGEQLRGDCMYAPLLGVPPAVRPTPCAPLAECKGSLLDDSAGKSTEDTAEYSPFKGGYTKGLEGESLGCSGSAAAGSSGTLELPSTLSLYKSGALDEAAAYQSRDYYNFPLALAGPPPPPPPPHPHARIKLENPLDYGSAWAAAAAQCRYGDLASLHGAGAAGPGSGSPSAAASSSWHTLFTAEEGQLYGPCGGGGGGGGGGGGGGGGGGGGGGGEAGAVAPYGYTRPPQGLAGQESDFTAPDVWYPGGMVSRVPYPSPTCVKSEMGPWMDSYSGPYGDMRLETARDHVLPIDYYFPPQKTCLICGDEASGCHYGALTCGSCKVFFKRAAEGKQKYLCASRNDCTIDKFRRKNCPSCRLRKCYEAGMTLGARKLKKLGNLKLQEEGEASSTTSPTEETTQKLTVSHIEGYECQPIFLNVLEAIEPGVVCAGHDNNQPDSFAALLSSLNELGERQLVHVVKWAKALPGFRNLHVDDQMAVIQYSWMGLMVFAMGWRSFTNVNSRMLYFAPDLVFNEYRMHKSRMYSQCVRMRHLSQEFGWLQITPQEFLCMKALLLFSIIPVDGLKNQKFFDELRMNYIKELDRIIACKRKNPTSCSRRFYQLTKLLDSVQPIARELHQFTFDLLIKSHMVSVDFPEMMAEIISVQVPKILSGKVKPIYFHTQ

SMILES | outcome [1] | outcome [2] | outcome [3] | Potency [4] | Potency [5] | activation [6] | Potency [7] | max response [8] [%] | outcome [9] | outcome [10]
OC[C@@H](O)[C@@H](O)[C@H](O)[C@@H](O)CO | inactive | inactive | inactive |  |  |  |  |  |  | 
CC(C=CC1=C(C)CCCC1(C)C)=CC=CC(C)=CC(=O)Nc1ccc(O)cc1 |  |  | inactive | 35.5 µM (active) | 39.8 µM (active) | 5.23% (inactive) |  |  |  | 
Cc1cc(O)c2c(c1)C(=O)c1cccc(O)c1C2=O | inactive | inactive | inactive |  | inactive |  | inactive | -38.7 | inactive | inactive
O=C1c2cccc(O)c2C(=O)c2c(O)cc(CO)cc21 |  | inactive | inactive |  | inactive | -14.5% (inactive) | inactive |  |  | inactive
C[C@]12CC[C@@H]3c4ccc(O)cc4CC[C@H]3[C@H]1CC[C@H]2O | inactive | inactive | inactive |  |  | -15.8% (inactive) | 15.8 µM (active) | -15.7 | inactive | 
